Rows were chosen to be rich in hits. Some 4.8% of all compounds tested hit in one or more screens of this group.
NALP1 inh = NALP1 inhibition; S. cerevisiae NALP1/ASC/caspase-1 growth, X-gal OD620, 72 h; inhibition, % at 10 µM; hit rate 0.61% among 280,000; AID 2071; in the data active = inhibition mostly above about 24%, no sharp cut-off; inactive = mostly below about 32%
PfHsp90 yeast 2 = growth inhibition of yeast expressing Plasmodium Hsp90 | S. cerevisiae expressing PfHsp90, BacTiter-Glo ATP, 48 h; yeast lacking PDR1 and PDR3 efflux regulators | inhibition, % at 9.4 µM | hit rate 0.32% among 310,000;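 active = every replicate shows inhibition above about 80%, whatever the replicate mean, limit read from the data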;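 also: 0% = DMSO neutral controls and 100% = 20 µM radicicol positive controls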
tim10-1 inh = tim10-1 yeast growth inhibition. S. cerevisiae tim10-1 ts strain growth, BacTiter-Glo, 24 h. inhibition, % at 20 µM. hit rate 2.2% among 330,000;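 active = inhibition of at least 40%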;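 also: mutant grown at 25 °C; 0% = DMSO wells with yeast and 100% = wells holding no yeast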
TIM10 inh = TIM10 yeast growth inhibition. S. cerevisiae TIM10 strain growth, BacTiter-Glo luminescence, 24 h. inhibition, % at 10 µM. hit rate 1.4% among 330,000. AID 463195;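 active = inhibition of 40% or more at the single tested concentration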;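 also: wild-type TIM10 isogenic control strain grown at permissive 25 °C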
tim23-1 inh = tim23-1 yeast growth inhibition | S. cerevisiae tim23-1 growth, BacTiter-Glo luminescence, 24 h | inhibition, % at 20 µM | hit rate 1.3% among 330,000 | AID 463212;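 active = growth inhibition of the mutant yeast at or above 50%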;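 also: temperature-sensitive mutant grown at 25 °C; plate controls were DMSO-treated mutant yeast for no effect and medium wells lacking yeast for full effect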
SKKanGAS inh = SKKanGAS growth inhibition; S. pyogenes SKKanGAS, kanamycin growth, BacTiter-Glo, 6 h; inhibition, % at 7.5 µM; hit rate 1.3% among 300,000;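 active = mean replicate score, as percent of positive control median, at least 50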;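 also: strain carries kanamycin resistance gene driven by streptokinase promoter and grows in 40 µg/ml kanamycin; loss of luminescence reflects streptokinase promoter inhibition or plain growth inhibition; 0% = median of DMSO wells and 100% = positive control at its reference dose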
tim10-1 confirm = tim10-1 yeast growth inhibition, confirmed; shares compounds with tim10-1 inh; S. cerevisiae tim10-1 ts strain growth, BacTiter-Glo, 24 h; inhibition, % at 20 µM; hit rate 56% among 7,400; AID 463213;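 active = inhibition of yeast growth at or above a set limit in either of two repeat tests at 20 µM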;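 also: tim10-1 mutant grown at permissive 25 °C to find synthetic lethal compounds; 0% = DMSO yeast wells and 100% = medium wells without yeast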
* marks the source's active call; other numbers are inactive results; nt = not tested or not shown.

SMILES	NALP1 inh	PfHsp90 yeast 2	tim10-1 inh	TIM10 inh	tim23-1 inh	SKKanGAS inh	tim10-1 confirm
Cc1cc(C)c2nc(N(CCN(C)C)C(=O)c3ccc(S(=O)(=O)N(C)CC4CCCO4)cc3)sc2c1 (stereo not given)	27.0	-27.5	42.1*	14.9	21.6	1.7	3.1
COc1cccc(Oc2nc(-c3ccncc3)nc3ccccc23)c1	29.0	nt	41.5*	22.4	46.9	-3.2	21.6
CC(=O)NS(=O)(=O)c1ccc(NC(=O)c2ccc(Cl)cc2[N+](=O)[O-])cc1	10.5	3.4	24.0	4.7	17.8	15.9	nt
O=C(COc1ccc2c3c(c(=O)oc2c1)CCCC3)NC(Cc1ccc(Cl)cc1)C(=O)O (stereo not given)	3.7	-12.4	15.6	12.5	-3.9	2.6	nt
S=C(Nc1ccccc1)Nc1ccc(OCc2ccc(Cl)cc2Cl)cc1	23.6	15.1	48.0*	21.5	3.5	-2.0	18.8
Cc1ccc(-c2cc(-c3ccccc3Cl)c(C#N)c(N)n2)o1	0.8	0.7	40.7*	34.4	47.9	16.0	25.1
O=C(Nc1cccc(NC(=O)c2ccc(Br)o2)c1)c1ccccc1	30.3	12.3	9.4	7.8	38.5	-0.2	nt
O=C1CN(c2nc(-c3cccnc3)nc3sc4c(c23)CCCC4)CCN1	5.3	nt	42.3*	29.8	-77.7	10.2	15.2
CSc1nnc(C2CCCN2)n1C (stereo not given)	0.4	-1.7	-1.5	12.5	6.7	2.0	nt
COc1ccc(/C=C/C(=O)NCc2ccccn2)cc1	25.2	-0.3	13.6	-2.1	11.2	1.4	nt
Cc1nnc(N2CCCCC2)c2ccccc12	12.7	17.5	0.0	1.3	-0.9	0.7	nt
COc1ccccc1N(Cc1ccccc1)S(=O)(=O)c1cccc(C(=O)Nc2ccccn2)c1	2.7	10.6	15.4	-5.4	23.9	12.6	nt
Cc1ccc(C)c(S(=O)(=O)ON2C(=O)c3ccccc3C2=O)c1	18.8	-7.7	70.0*	26.0	12.8	nt	51.6*
O=C(ON=C1CCN(S(=O)(=O)c2ccccc2)CC1)c1ccccc1	4.7	nt	57.8*	30.0	38.5	-4.8	55.7*
CCn1c(SCc2nc(-c3ccccc3)no2)nnc1-c1ccco1	16.7	18.0	21.6	-0.7	5.1	-13.5	nt
O=C(N/N=C/c1ccc([N+](=O)[O-])o1)c1cn(-c2ccccc2)nc1-c1ccccc1	27.5	6.3	54.3*	30.4	36.3	22.1	28.1
Cc1cc(/C=C(\C#N)C(=O)NCc2ccco2)c(C)n1C1CCCC1	16.1	-9.5	45.6*	-4.8	36.5	10.0	30.6
O=C(O)c1cccc2c1C(=O)c1ccccc1C2=O	14.1	26.0	20.0	-6.4	28.8	-0.3	nt
Cc1c(C(=O)N2C[C@@H](C)O[C@@H](C)C2)oc2c(F)cccc12	-16.1	-22.0	-1.8	8.2	6.1	-2.2	nt
O=C(NC(=S)NNC(=O)c1ccccc1[N+](=O)[O-])c1ccc(Br)cc1	-2.6	13.4	40.7*	36.5	49.1	63.1*	44.4*
O=C1/C(=C/c2cccnc2)SC(=S)N1N1CCOCC1	nt	-14.1	51.6*	28.9	47.3	1.9	40.1*
Cc1nc(NC(=O)c2oc3ccccc3c2C)sc1C(=O)N(C)C	-1.4	9.5	23.4	7.4	23.7	-4.6	nt
CC(CNC(=O)c1cccc(Br)c1)n1cncn1 (stereo not given)	13.1	-0.3	-12.5	-4.8	-2.2	-2.2	nt
CC(=O)Nc1cccc(NC(=O)c2cc([N+](=O)[O-])ccc2N2CCCCC2)c1	nt	5.8	10.8	16.0	15.2	nt	nt
Cc1cc(-c2ccc(C)c(S(=O)(=O)NCc3ccc(Br)cc3)c2)on1	1.7	11.5	43.2*	0.1	46.3	-7.7	-6.6
SMILES	NALP1 inh	PfHsp90 yeast 2	tim10-1 inh	TIM10 inh	tim23-1 inh	SKKanGAS inh	tim10-1 confirm
COc1ccc(-c2csc(NC(=O)C3COc4ccccc4O3)n2)cc1OC (stereo not given)	11.5	-57.2	43.1*	16.3	39.4	11.1	30.9
Cc1ccc(OC(=O)C2CSC3(C)CCC(=O)N23)c(Br)c1 (stereo not given)	nt	-31.3	49.4*	7.1	39.4	-3.3	19.6
Cc1ccc(C2CC(=O)C=C(Nc3ccc(Cl)cc3)C2)cc1 (stereo not given)	18.3	9.3	19.6	24.9	21.1	1.5	nt
CCC(=O)Nn1cnc2c(c1=O)C1(CCCCC1)Cc1ccccc1-2	-14.5	-8.2	50.1*	26.1	32.7	-0.7	36.8*
CCOC(=O)c1cnc(Nc2nc3ccccc3o2)nc1CSc1nnc(C)s1	nt	-19.4	49.5*	10.1	11.3	15.9	16.0
O=C(N/N=C/C=C/c1ccccc1[N+](=O)[O-])c1cccs1	23.2	8.3	11.2	19.1	7.6	5.8	nt
CC(NC(=O)C12CC3CC(CC(C3)C1)C2)c1ccc2c(c1)OCCO2 (stereo not given)	6.1	nt	45.1*	8.1	24.1	-0.8	25.0
COc1ccc(OC)c(C2=NS(=O)(=O)N(C)C(C(=O)Nc3ccc(F)cc3F)=C2)c1	2.5	-38.6	42.0*	-3.5	25.9	5.0	19.4
COc1ccc(C(C)NC(=O)Nc2ccc(C(C)=O)cc2)cc1OC (stereo not given)	19.1	14.6	-23.9	4.2	-11.7	-3.5	nt
Nn1cc(-c2ccccc2)nc1SCC(=O)NCC1CCCO1 (stereo not given)	26.1	8.9	8.3	12.4	16.3	-0.5	nt
CC[C@@H]1CC=C[C@H]2[C@H]1C(=O)N(Cc1ccccc1)[C@H]2c1ccoc1	nt	nt	77.2*	-4.2	-14.0	-0.7	73.4*
CCN1CCN(C(=S)NC(=O)c2cccs2)CC1	-8.1	-15.9	6.6	0.6	-7.2	-3.6	nt
Cn1ncc2c(Nc3ccc(Br)cc3)nc(Nc3ccc(Br)cc3)nc21	28.1	-20.9	56.8*	33.3	40.7	106.0*	28.4*
COc1ccc(C)cc1NC(=O)C(C)N1CCOCC1 (stereo not given)	20.3	-2.2	-3.5	0.7	-0.5	3.2	nt
COc1ccc(CCNC(=O)CSc2nnc3c(n2)[nH]c2ccc(F)cc23)cc1OC	8.1	20.9	-12.5	12.7	6.2	1.8	nt
Cc1ccc(-c2nn(-c3ccccc3)cc2CC(=S)N2CCOCC2)cc1	-3.9	-1.7	16.5	2.2	33.9	5.0	nt
CCOC(=O)N1CCN(C(=O)c2ccc(CSc3ccc(Cl)cc3)cc2)CC1	-3.6	29.7	44.9*	34.1	37.5	1.3	44.8*
CCCS(=O)(=O)N1CCN(Cc2ccncc2)CC1	18.2	2.3	13.8	11.9	13.6	4.3	nt
CCCn1nnc(NC(=O)c2cccc(Cl)c2)n1	20.5	-12.4	11.9	-3.9	7.0	-2.0	nt
COC(=O)c1sccc1NC(=O)Cn1nnc(-c2ccccc2C)n1	2.8	nt	26.9	-23.7	11.0	3.9	nt
Nc1sc(-c2ccccc2)c(Cc2ccccc2)c1C(=O)O	10.5	-7.5	53.2*	20.1	18.9	12.4	34.8*
